# From ChEMBL document CHEMBL1961873, “Compounds: GSK PKIS; Assays: Nanosyn kinase panel” (2012)
# How the values were obtained:
# [1] = target: T1, Serine/threonine-protein kinase D2 (Homo sapiens) (UniProt Q9BZL6); conditions: at 1 µM;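 also: mean value of PRKD2 inhibition, from the GSK PKIS screening panel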
# T1 sequence (whole entry): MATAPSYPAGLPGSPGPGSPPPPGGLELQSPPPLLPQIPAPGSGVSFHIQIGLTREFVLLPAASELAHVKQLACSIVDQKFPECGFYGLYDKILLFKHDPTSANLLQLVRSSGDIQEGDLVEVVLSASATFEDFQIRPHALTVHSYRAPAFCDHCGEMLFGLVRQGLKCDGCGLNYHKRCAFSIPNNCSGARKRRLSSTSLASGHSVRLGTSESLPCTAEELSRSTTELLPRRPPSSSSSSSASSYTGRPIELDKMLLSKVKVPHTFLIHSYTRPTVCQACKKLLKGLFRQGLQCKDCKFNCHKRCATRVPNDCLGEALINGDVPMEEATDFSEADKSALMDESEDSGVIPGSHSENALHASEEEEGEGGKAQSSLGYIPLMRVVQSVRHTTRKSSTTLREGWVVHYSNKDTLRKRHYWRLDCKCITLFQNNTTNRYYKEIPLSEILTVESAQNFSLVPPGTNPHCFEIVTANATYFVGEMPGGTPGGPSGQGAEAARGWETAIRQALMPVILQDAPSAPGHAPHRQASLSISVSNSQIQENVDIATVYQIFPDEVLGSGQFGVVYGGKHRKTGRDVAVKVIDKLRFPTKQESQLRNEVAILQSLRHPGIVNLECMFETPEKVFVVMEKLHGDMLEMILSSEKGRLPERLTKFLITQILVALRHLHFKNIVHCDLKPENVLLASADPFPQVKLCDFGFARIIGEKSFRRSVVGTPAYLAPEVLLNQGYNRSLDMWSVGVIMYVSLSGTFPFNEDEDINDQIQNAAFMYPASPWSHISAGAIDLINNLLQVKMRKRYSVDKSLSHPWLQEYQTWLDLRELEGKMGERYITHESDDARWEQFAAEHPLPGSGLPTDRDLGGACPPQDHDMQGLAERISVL
# [2] = target: T2, Serine/threonine-protein kinase D3 (Homo sapiens) (UniProt O94806); conditions: at 0.1 µM
# T2 sequence (whole entry): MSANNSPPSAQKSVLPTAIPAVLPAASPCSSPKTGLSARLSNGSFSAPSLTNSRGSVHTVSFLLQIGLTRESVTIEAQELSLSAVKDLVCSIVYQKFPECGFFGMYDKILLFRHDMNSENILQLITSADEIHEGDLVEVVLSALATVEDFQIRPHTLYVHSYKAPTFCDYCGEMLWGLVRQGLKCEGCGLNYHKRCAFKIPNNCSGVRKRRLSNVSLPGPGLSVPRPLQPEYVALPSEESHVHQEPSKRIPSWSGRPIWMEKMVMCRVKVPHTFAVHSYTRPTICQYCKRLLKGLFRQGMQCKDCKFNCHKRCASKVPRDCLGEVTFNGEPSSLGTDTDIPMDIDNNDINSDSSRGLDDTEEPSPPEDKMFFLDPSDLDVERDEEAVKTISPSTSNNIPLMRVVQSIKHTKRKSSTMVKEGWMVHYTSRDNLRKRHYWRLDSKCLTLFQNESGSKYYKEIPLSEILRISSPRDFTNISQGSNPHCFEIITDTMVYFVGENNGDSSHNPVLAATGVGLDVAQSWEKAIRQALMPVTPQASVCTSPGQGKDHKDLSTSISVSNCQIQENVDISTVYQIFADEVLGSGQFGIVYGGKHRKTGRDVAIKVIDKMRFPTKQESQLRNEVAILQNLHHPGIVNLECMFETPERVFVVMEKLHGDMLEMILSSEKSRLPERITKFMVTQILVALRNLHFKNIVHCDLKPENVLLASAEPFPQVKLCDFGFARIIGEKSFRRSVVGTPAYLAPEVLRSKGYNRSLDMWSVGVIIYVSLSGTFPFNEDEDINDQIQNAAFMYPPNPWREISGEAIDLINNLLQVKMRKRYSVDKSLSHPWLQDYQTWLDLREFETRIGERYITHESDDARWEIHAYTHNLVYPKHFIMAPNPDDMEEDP
# [3] = target: T2, Serine/threonine-protein kinase D3 (Homo sapiens); conditions: at 1 µM
# [4] = target: T3, cGMP-dependent protein kinase 1 (Homo sapiens) (UniProt Q13976); conditions: at 0.1 µM
# T3 sequence (whole entry): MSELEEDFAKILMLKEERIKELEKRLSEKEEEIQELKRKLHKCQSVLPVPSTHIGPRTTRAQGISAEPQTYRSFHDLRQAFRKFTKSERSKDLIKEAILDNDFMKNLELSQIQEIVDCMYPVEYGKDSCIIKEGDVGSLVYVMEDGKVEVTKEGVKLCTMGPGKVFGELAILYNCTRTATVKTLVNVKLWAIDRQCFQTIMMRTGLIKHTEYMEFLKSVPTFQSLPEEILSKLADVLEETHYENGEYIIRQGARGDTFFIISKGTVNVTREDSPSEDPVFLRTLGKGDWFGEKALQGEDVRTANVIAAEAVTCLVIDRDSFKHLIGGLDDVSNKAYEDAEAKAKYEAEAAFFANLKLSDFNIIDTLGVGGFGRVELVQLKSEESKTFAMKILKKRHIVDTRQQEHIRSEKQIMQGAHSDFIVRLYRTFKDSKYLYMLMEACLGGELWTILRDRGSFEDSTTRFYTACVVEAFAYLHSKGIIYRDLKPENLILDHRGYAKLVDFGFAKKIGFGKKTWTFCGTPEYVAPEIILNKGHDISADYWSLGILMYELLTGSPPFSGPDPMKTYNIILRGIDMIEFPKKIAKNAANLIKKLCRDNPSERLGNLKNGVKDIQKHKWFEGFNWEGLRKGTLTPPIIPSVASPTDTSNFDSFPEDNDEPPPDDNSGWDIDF
# [5] = target: T3, cGMP-dependent protein kinase 1 (Homo sapiens); conditions: at 1 µM
# [6] = target: T4, cGMP-dependent protein kinase 2 (Homo sapiens) (UniProt Q13237); conditions: at 0.1 µM
# T4 sequence (whole entry): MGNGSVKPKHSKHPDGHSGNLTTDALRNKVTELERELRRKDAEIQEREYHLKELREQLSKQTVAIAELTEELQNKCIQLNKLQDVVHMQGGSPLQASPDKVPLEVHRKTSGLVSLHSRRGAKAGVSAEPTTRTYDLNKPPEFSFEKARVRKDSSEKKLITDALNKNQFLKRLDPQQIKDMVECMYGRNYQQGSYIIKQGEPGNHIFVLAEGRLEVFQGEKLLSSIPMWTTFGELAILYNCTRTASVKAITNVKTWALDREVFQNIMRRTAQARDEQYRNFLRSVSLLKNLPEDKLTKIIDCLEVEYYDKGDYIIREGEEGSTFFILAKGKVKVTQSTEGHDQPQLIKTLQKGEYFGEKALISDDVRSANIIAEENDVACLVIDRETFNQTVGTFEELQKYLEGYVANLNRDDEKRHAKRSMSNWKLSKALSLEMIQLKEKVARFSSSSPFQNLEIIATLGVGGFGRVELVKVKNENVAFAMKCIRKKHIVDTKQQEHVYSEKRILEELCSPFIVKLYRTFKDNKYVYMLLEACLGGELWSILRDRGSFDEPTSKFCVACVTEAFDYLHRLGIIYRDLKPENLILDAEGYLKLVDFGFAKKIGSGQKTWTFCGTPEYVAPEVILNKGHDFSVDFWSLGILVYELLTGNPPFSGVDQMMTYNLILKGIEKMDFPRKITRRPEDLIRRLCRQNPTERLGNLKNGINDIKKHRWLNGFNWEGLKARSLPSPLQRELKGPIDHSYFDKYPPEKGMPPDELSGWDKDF
# [7] = target: T4, cGMP-dependent protein kinase 2 (Homo sapiens); conditions: at 1 µM
# [8] = target: T5, cAMP-dependent protein kinase catalytic subunit PRKX (Homo sapiens) (UniProt P51817); conditions: at 0.1 µM
# T5 sequence (whole entry): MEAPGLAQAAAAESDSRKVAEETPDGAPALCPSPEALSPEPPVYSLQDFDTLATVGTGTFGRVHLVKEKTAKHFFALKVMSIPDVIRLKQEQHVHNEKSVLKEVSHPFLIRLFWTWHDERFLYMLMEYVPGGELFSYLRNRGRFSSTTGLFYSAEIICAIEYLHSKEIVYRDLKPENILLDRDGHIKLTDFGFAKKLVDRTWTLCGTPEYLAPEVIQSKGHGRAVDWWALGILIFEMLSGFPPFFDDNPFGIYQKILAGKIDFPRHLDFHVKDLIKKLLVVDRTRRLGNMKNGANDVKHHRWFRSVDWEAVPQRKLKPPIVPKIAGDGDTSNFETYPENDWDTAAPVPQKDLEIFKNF
# [9] = target: T5, cAMP-dependent protein kinase catalytic subunit PRKX (Homo sapiens); conditions: at 1 µM
# [10] = target: Rho-associated protein kinase 1 (Homo sapiens) (UniProt Q13464); conditions: at 0.1 µM
# [11] = target: Rho-associated protein kinase 1 (Homo sapiens) (UniProt Q13464); conditions: at 1 µM
# [12] = target: Rho-associated protein kinase 2 (Homo sapiens) (UniProt O75116); conditions: at 0.1 µM
# [13] = target: Rho-associated protein kinase 2 (Homo sapiens) (UniProt O75116); conditions: at 1 µM
# [14] = target: Ribosomal protein S6 kinase alpha-1 (Homo sapiens) (UniProt Q15418); conditions: at 0.1 µM
# [15] = target: Ribosomal protein S6 kinase alpha-1 (Homo sapiens) (UniProt Q15418); conditions: at 1 µM
# [16] = target: Ribosomal protein S6 kinase alpha-3 (Homo sapiens) (UniProt P51812); conditions: at 0.1 µM
# [17] = target: Ribosomal protein S6 kinase alpha-3 (Homo sapiens) (UniProt P51812); conditions: at 1 µM
# [18] = target: Ribosomal protein S6 kinase alpha-2 (Homo sapiens) (UniProt Q15349); conditions: at 0.1 µM
# [19] = target: Ribosomal protein S6 kinase alpha-2 (Homo sapiens) (UniProt Q15349); conditions: at 1 µM
# [20] = target: Ribosomal protein S6 kinase alpha-6 (Homo sapiens) (UniProt Q9UK32); conditions: at 0.1 µM;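 also: reported value is the mean inhibition of RSK4, from the GSK PKIS kinase inhibitor screen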
# Ribosomal protein S6 kinase alpha-6 (Homo sapiens), sequence (Q9UK32 whole entry): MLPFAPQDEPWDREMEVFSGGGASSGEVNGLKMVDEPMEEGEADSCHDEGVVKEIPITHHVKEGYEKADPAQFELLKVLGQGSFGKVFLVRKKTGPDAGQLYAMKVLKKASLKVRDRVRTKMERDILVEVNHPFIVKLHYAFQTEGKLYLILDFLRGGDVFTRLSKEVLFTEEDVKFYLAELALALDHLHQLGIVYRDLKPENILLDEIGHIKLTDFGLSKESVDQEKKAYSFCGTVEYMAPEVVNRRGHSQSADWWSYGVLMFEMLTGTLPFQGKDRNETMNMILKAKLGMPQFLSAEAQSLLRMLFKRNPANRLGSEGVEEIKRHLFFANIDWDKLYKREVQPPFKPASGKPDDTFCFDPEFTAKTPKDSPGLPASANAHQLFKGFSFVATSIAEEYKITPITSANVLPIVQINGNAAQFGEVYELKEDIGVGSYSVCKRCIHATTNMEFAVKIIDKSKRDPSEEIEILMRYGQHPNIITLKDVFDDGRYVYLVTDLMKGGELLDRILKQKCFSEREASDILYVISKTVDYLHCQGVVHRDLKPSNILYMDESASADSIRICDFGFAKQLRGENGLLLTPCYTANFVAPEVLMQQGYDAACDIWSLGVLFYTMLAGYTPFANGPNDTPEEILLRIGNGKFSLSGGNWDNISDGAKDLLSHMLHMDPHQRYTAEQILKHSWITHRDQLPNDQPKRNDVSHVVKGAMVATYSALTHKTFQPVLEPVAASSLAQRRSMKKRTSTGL
# Ribosomal protein S6 kinase alpha-1 (Homo sapiens), sequence (Q15418 whole entry): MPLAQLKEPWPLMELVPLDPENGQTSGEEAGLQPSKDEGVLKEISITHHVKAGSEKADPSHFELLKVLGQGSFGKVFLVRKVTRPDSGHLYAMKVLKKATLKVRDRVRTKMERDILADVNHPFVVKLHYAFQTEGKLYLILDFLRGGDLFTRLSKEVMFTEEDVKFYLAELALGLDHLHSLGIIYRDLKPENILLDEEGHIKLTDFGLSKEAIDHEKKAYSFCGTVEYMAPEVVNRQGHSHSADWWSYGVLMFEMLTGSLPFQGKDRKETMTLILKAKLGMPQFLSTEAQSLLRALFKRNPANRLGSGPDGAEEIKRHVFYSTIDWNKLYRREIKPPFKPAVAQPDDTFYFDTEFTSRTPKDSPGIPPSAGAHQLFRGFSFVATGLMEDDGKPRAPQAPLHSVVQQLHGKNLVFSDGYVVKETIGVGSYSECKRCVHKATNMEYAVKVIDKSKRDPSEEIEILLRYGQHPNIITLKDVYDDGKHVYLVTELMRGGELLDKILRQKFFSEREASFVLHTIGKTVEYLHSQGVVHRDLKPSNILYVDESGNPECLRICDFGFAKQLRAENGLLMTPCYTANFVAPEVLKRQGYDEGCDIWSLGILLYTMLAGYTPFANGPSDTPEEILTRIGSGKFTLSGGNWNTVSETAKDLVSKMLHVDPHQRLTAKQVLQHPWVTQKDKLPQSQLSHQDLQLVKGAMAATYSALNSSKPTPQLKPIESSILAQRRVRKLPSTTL
# Rho-associated protein kinase 1 (Homo sapiens), sequence (Q13464 2-1354 limits assumed): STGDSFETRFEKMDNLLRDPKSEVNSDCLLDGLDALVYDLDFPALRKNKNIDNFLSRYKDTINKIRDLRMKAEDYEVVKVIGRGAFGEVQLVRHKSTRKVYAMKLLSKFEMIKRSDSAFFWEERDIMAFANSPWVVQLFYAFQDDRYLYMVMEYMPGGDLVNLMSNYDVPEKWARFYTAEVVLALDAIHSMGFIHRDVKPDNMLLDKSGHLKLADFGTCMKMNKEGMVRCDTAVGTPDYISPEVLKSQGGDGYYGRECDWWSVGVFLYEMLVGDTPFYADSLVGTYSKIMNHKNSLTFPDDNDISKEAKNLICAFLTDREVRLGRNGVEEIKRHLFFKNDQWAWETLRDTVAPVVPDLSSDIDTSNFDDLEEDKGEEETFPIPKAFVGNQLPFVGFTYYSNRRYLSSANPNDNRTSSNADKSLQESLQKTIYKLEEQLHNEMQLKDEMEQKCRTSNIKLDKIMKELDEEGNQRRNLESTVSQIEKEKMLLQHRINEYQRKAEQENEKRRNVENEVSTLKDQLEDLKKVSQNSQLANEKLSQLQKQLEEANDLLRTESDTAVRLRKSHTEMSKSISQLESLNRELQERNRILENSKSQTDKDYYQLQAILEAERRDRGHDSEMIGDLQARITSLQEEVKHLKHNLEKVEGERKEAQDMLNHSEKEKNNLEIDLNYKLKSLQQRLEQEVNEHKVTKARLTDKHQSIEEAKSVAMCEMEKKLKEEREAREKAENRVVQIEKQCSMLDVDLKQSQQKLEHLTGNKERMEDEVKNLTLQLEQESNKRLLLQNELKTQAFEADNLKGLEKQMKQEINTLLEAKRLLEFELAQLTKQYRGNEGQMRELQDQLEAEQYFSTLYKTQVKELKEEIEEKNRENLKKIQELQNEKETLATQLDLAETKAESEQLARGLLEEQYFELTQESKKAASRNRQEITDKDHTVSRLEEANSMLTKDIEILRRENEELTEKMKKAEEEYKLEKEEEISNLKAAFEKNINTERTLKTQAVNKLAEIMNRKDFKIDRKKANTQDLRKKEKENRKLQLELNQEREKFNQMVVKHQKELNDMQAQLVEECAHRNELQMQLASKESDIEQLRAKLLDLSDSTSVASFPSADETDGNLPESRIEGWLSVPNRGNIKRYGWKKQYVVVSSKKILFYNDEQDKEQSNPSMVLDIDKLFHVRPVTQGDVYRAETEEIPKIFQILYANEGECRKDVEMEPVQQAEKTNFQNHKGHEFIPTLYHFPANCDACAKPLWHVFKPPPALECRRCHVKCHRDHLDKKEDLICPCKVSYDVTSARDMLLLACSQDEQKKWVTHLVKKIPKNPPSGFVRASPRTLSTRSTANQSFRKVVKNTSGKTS
# Rho-associated protein kinase 2 (Homo sapiens), sequence (O75116 whole entry, looked up): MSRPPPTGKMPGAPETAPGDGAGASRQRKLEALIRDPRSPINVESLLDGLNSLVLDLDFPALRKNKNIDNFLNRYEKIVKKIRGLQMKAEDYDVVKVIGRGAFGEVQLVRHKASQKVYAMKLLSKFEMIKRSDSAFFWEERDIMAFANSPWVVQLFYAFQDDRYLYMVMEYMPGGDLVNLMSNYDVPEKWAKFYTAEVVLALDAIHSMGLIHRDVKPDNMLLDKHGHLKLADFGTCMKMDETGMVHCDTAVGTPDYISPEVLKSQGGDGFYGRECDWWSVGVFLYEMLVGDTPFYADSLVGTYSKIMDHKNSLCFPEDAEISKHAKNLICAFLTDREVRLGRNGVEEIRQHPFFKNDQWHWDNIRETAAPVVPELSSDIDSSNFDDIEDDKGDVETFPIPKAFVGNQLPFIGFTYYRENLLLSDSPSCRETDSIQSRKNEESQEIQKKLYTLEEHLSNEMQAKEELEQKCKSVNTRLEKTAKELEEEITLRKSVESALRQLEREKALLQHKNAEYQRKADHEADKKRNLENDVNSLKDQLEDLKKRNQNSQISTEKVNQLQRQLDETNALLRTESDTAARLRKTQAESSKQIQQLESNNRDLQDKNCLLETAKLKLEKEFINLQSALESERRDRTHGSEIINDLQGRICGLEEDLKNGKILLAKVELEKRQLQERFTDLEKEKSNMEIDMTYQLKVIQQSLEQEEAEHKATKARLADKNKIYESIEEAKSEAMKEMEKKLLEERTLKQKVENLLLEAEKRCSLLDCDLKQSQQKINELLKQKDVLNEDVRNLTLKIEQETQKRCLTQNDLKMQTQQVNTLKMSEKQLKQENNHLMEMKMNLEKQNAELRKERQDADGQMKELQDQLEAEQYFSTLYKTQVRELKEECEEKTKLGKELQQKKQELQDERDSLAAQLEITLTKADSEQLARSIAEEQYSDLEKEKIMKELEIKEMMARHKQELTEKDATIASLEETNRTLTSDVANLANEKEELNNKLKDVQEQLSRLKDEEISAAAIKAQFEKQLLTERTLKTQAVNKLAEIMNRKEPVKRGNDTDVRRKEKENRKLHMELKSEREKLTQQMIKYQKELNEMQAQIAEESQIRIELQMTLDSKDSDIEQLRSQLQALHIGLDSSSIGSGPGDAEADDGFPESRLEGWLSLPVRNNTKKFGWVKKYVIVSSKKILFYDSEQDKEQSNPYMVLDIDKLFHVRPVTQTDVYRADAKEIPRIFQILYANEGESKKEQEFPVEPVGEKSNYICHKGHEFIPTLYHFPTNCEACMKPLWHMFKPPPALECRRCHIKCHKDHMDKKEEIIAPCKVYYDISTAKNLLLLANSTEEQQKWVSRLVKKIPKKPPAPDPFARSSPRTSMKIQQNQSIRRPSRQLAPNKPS
# Ribosomal protein S6 kinase alpha-2 (Homo sapiens), sequence (Q15349 whole entry): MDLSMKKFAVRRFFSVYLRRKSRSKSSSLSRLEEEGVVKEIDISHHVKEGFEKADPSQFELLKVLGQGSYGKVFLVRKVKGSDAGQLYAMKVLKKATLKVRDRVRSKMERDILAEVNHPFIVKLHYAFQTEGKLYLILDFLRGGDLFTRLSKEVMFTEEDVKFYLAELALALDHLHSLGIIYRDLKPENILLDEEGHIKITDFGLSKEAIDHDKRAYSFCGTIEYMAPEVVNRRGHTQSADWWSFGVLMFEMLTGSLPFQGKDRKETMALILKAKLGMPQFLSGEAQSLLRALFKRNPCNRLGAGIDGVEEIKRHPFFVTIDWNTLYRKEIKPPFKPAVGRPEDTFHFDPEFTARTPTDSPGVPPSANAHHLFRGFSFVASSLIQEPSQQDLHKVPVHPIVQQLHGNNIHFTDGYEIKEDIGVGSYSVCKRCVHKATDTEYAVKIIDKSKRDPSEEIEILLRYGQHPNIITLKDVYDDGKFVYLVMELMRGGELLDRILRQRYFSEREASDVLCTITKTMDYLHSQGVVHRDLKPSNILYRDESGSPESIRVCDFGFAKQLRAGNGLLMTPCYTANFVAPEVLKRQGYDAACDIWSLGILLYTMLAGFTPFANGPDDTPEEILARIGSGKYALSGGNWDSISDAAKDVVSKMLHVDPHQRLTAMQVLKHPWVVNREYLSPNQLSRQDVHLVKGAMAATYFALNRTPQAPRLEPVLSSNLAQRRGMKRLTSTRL
SMILES,inhibition [1] [%],inhibition [2] [%],inhibition [3] [%],inhibition [4] [%],inhibition [5] [%],inhibition [6] [%],inhibition [7] [%],inhibition [8] [%],inhibition [9] [%],inhibition [10] [%],inhibition [11] [%],inhibition [12] [%],inhibition [13] [%],inhibition [14] [%],inhibition [15] [%],inhibition [16] [%],inhibition [17] [%],inhibition [18] [%],inhibition [19] [%],inhibition [20] [%]
COc1cccc(-n2ncc3c(N/N=C/c4ccc(F)cc4)ncnc32)c1,3.35,4.25,4.06,1.9,4.15,2.19,2.67,2.4,4.79,1,1.49,4.65,6.14,2.21,4.62,1.27,2.74,0.94,3.3,1.4
CCOc1ccc2c(-c3ccnc(Nc4cccc(C(F)(F)F)c4)n3)cnn2n1,1.84,3.02,3.58,0.52,1.15,0.91,0.29,0.1,-0.76,-1.15,-1,1.46,-0.05,-0.89,0.51,1.29,1.88,1.09,0.76,-0.47
Clc1ccc(-c2nn3ncccc3c2-c2ccnc(Nc3ccccc3)n2)cc1,2.67,1.78,4.14,3.3,5.54,1.46,3.41,2.16,2.02,2.28,4.03,2.19,3.84,1.56,2.48,0.47,1.89,0.49,1.37,0.64
COc1cc(/C=N/Nc2ncnc3[nH]ncc23)ccc1O,3.63,2.22,3.16,3.83,14.8,13.5,55,1.69,3.71,1.5,5.67,4.64,13.9,1.89,11.3,2.74,11.7,1.62,9.77,2.97
Fc1ccc(-c2cc(-c3c[nH]nc3-c3ccccn3)ccn2)cc1,32.4,6.2,20.5,1.49,4.77,1.37,2.9,1.98,5.03,-0.11,1.54,2.91,7.8,1.71,5.2,0.81,3.36,1.61,2.64,-0.68
COc1ccc(-c2cc3c(N)ncnc3o2)cc1,-0.42,-1.77,-1.37,-0.46,0.25,-1.2,1.5,0.58,0.29,-0.42,1.74,0.73,1.85,1.04,0.11,1.43,2.31,-0.65,0.29,-0.28
CN1CCC(n2cnc(-c3ccc(F)cc3)c2-c2ccnc(N)n2)CC1,16.4,2.68,17.3,0.5,9.09,2.99,30.7,0.51,1.95,-0.08,1.34,0.69,5.69,1.08,4.9,-0.12,2.82,1.52,4.57,1.08
CN(C)CCOc1ccc(-c2nc(-c3ccncc3)c(-c3ccc4c(c3)CC/C4=N\O)[nH]2)cc1,6.37,3.58,5.44,2.17,6.12,2.69,12.3,1.16,1.33,0.51,1.11,3.19,4.22,2.14,5.08,1.07,2,1.9,2.18,0.86
COc1cccc(-c2c[nH]c3c(N/N=C/c4ccncc4)ncnc23)c1,5.96,1.85,5.38,2.91,4.69,1.71,8.58,1.13,-0.16,1.94,7.68,3.52,11.7,2.76,7.19,1.21,7.47,2.28,11.7,1.63
